# Measured values published in the supplement of paper PMC8728848.
# Many of the other results were omitted from the sample, so the strongest signals are more common in it than they were.
# B1: AAL (Agrocybe aegerita), Q6WY08 (protein)
# chain: MQGVNIYNISAGTSVDLAAPVTTGDIVTFFSSALNLNAGAGNPNNTTLNLFAENGAYLLHIAFRLQENVIIFNSRQPDGPWLVEQRVSDVANQFAGIDGKAMVTVFDHGDKYQVVINEKTVIQYTKQISGLTLSLSYNATEETSIFSTVVEAVTYTGLALEHHHHHH
# Columns and labels:
# Test in all cases: glycan array binding signal (z-score within array); higher = stronger binding
# Settings in all cases: glycan notation: IUPAC condensed, linker removed
# [1] = target: Gal3S(b1-4)GlcNAc6S
# In short: (§1)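 Columns mapping to the same glycan were averaged after glycan names were converted to IUPAC-condensed notation. The data come from 3228 arrays in the Consortium for Functional Glycomics database, limited to those with an available protein sequence. Binding is reported as a within-array Z-score averaged across arrays of one protein sequence and across linkers.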
# [2] = target: Gal6S(b1-4)Glc
# In short: as §1
# [3] = target: GalNAc(a1-3)GalNAc(b1-3)Gal(a1-4)Gal(b1-4)GlcNAc
# In short: as §1
# [4] = target: GlcA3S(b1-3)Gal(b1-4)GlcNAc(b1-2)Man
# In short: as §1
# [5] = target: GlcA3S(b1-3)Gal(b1-4)GlcNAc(b1-3)Gal(b1-4)Glc
# In short: as §1
# [6] = target: GlcNAc(a1-4)Gal(b1-4)GalNAc
# In short: as §1
# [7] = target: GlcNAc(b1-2)Man(a1-3)[GlcNAc(b1-4)][GlcNAc(b1-2)Man(a1-6)]Man(b1-4)GlcNAc(b1-4)GlcNAc
# In short: as §1
# [8] = target: GlcNAc(b1-2)Man(a1-3)[GlcNAc(b1-4)][GlcNAc(b1-2)Man(a1-6)]Man(b1-4)GlcNAc(b1-4)[Fuc(a1-6)]GlcNAc
# In short: as §1
# [9] = target: GlcNAc(b1-2)[GlcNAc(b1-4)]Man(a1-3)[GlcNAc(b1-4)][GlcNAc(b1-2)Man(a1-6)]Man(b1-4)GlcNAc(b1-4)GlcNAc
# In short: as §1
# [10] = target: GlcNAc(b1-3)Gal(b1-4)GlcNAc(b1-6)[Gal(b1-3)]GalNAc
# In short: as §1
# [11] = target: Man(a1-3)[Man(a1-6)]Man(a1-6)[Man(a1-3)]Man(b1-4)GlcNAc(b1-4)GlcNAc
# In short: as §1
# [12] = target: Neu5Ac(a2-3)Gal
# In short: as §1
# [13] = target: Neu5Ac(a2-3)Gal(b1-3)GalNAc(b1-3)Gal(a1-4)Gal(b1-4)Glc
# In short: as §1
# [14] = target: Neu5Ac(a2-3)Gal(b1-4)GlcNAc(b1-2)Man(a1-3)[GlcNAc(b1-2)Man(b1-4)GlcNAc(b1-2)Man(a1-6)]Man(b1-4)GlcNAc(b1-4)GlcNAc
# In short: as §1
# [15] = target: Neu5Ac(a2-3)Gal(b1-4)GlcNAc(b1-2)Man(a1-3)[Neu5Ac(a2-3)Gal(b1-4)GlcNAc(b1-2)Man(a1-6)]Man(b1-4)GlcNAc(b1-4)[Fuc(a1-6)]GlcNAc
# In short: as §1
# [16] = target: Neu5Ac(a2-3)Gal(b1-4)GlcNAc(b1-2)[Neu5Ac(a2-3)Gal(b1-4)GlcNAc(b1-4)]Man(a1-3)[GlcNAc(b1-4)][Neu5Ac(a2-3)Gal(b1-4)GlcNAc(b1-2)[Neu5Ac(a2-3)Gal(b1-4)GlcNAc(b1-6)]Man(a1-6)]Man(b1-4)GlcNAc(b1-4)GlcNAc
# In short: as §1
# [17] = target: Neu5Ac(a2-3)Gal(b1-4)GlcNAc(b1-2)[Neu5Ac(a2-3)Gal(b1-4)GlcNAc(b1-4)]Man(a1-3)[GlcNAc(b1-4)][Neu5Ac(a2-3)Gal(b1-4)GlcNAc(b1-4)Man(a1-6)]Man(b1-4)GlcNAc(b1-4)GlcNAc
# In short: as §1
# [18] = target: Neu5Ac(a2-3)Gal(b1-4)GlcNAc(b1-3)Gal(b1-4)GlcNAc(b1-3)Gal(b1-4)GlcNAc(b1-2)Man(a1-3)[Neu5Ac(a2-3)Gal(b1-4)GlcNAc(b1-3)Gal(b1-4)GlcNAc(b1-3)Gal(b1-4)GlcNAc(b1-2)Man(a1-6)]GalNAc
# In short: as §1
# [19] = target: Neu5Ac(a2-3)Gal(b1-4)GlcNAc(b1-3)Gal(b1-4)GlcNAc(b1-3)GalNAc
# In short: as §1
# [20] = target: Neu5Ac(a2-6)Gal(b1-4)GlcNAc(b1-2)Man(a1-3)[Neu5Ac(a2-6)Gal(b1-4)GlcNAc(b1-2)Man(a1-6)]Man(b1-4)GlcNAc(b1-4)GlcNAc
# In short: as §1
# [21] = target: Neu5Ac(a2-6)Gal(b1-4)GlcNAc(b1-2)Man(a1-3)[Neu5Ac(a2-6)Gal(b1-4)GlcNAc(b1-2)Man(a1-6)]Man(b1-4)GlcNAc(b1-4)[Fuc(a1-6)]GlcNAc
# In short: as §1
# [22] = target: Neu5Ac(a2-6)Gal(b1-4)GlcNAc(b1-2)Man(a1-6)[Man(a1-3)]Man(b1-4)GlcNAc(b1-4)GlcNAc
# In short: as §1
# [23] = target: Neu5Ac(a2-6)Gal(b1-4)GlcNAc(b1-3)Gal(b1-4)GlcNAc(b1-3)[Neu5Ac(a2-6)Gal(b1-4)GlcNAc(b1-3)Gal(b1-4)GlcNAc(b1-6)]GalNAc
# In short: as §1
# [24] = target: Neu5Ac(a2-6)GalNAc
# In short: as §1
# [25] = target: Neu5Ac(a2-8)Neu5Ac
# In short: as §1
# [26] = target: Neu5Ac(a2-8)Neu5Ac(a2-3)Gal(b1-3)GalNAc(b1-4)[Neu5Ac(a2-8)Neu5Ac(a2-3)]Gal(b1-4)Glc
# In short: as §1
# [27] = target: Neu5Ac(a2-8)Neu5Ac(a2-8)Neu5Ac(a2-8)Neu5Ac(a2-3)[GalNAc(b1-4)]Gal(b1-4)Glc
# In short: as §1
# [28] = target: Neu5Ac9Ac(a2-3)Gal(b1-3)GlcNAc
# In short: as §1
# [29] = target: Neu5Gc(a2-8)Neu5Gc(a2-3)Gal(b1-4)GlcNAc(b1-3)Gal(b1-4)GlcNAc
# In short: as §1
binder,measurement,setting,value
B1,glycan array binding signal (z-score),[1],3.66
same,glycan array binding signal (z-score),[2],-0.141
same,glycan array binding signal (z-score),[3],-0.137
same,glycan array binding signal (z-score),[4],6.26
same,glycan array binding signal (z-score),[5],10.9
same,glycan array binding signal (z-score),[6],-0.152
same,glycan array binding signal (z-score),[7],-0.151
same,glycan array binding signal (z-score),[8],-0.151
same,glycan array binding signal (z-score),[9],-0.14
same,glycan array binding signal (z-score),[10],-0.134
same,glycan array binding signal (z-score),[11],-0.118
same,glycan array binding signal (z-score),[12],-0.138
same,glycan array binding signal (z-score),[13],1.72
same,glycan array binding signal (z-score),[14],5.88
same,glycan array binding signal (z-score),[15],3.85
same,glycan array binding signal (z-score),[16],2.98
same,glycan array binding signal (z-score),[17],5.72
same,glycan array binding signal (z-score),[18],-0.107
same,glycan array binding signal (z-score),[19],-0.106
same,glycan array binding signal (z-score),[20],-0.134
same,glycan array binding signal (z-score),[21],-0.131
same,glycan array binding signal (z-score),[22],-0.148
same,glycan array binding signal (z-score),[23],-0.138
same,glycan array binding signal (z-score),[24],-0.164
same,glycan array binding signal (z-score),[25],-0.146
same,glycan array binding signal (z-score),[26],-0.138
same,glycan array binding signal (z-score),[27],-0.132
same,glycan array binding signal (z-score),[28],-0.156
same,glycan array binding signal (z-score),[29],2.45
